SUMO Mot1 rescue = inhibitors of SUMOylation pathway: yeast Mot1-301 growth rescue | growth rescue, % at 18.8 µM | 320,000 compounds, 1% hits | AID 2716 | S. cerevisiae Mot1-301 growth rescue, ATP luminescence, 38.5C; percent above DMSO median, 100 means doubled;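 active = every valid replicate shows activation above 250% relative to neutral control wells; inactive = the rest, any valid replicate at or below 250%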;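 note: OY570 slx delta 5 strain wells were the positive control but not used for scaling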
HIF act = HIF pathway transcriptional activation. 300,000 compounds, 0.32% hits. activation, % at 7.5 µM (by protocol). U2OS HRE-luciferase reporter, luminescence; normalized: DMSO 0%, desferrioxamine 100%;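 active = mean activation of at least 10% of the iron chelator positive control signal, with at least half of replicates also reaching 10%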
ALR H2O2 inh = blocks human ALR sulfhydryl oxidase activity. 290,000 compounds, 3.8% hits. P55789. inhibition, % (no concentration beside the values). purified ALR, DTT oxidation, H2O2 HRP-luminol luminescence;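 active = mean replicate inhibition above about 79%, with every replicate also reaching it, limit read from the data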
Target sequence (P55789 whole entry, looked up): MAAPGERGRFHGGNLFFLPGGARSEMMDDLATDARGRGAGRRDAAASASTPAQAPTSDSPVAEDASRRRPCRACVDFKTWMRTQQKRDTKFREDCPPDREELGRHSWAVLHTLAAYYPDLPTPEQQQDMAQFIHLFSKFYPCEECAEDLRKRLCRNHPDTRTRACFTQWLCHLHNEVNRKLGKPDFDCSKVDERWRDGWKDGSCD
AI-2 QS modul = modulators of Vibrio harveyi AI-2 quorum sensing system | Vibrio harveyi JMH597 AI-2 luminescence/OD600 ratio, 9 h; hits give low values; strain lacks LuxN and CqsS sensors; 0 = neutral-control median | 300,000 compounds, 0.4% hits | activity change, % at 7.5 µM; in the data active = activity change below about -75%, passing the limit was not always enough;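 note: luminescence divided by OD600 gain over 9 h not by final OD600 alone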
* marks the source's active call; other numbers are inactive results. Compounds with a hit are over-represented: about 4.8% of the library has one in this group of screens.

How did O=C(NC1CCCC1)C1CCCN1S(=O)(=O)c1cccc2cccnc12 (stereo unspecified) do in these assays?
SUMO Mot1 rescue: -7.0; ALR H2O2 inh: 89.0*; AI-2 QS modul: 10.9

How did Cn1c(=O)[nH]c(=O)c2c1[nH]c(=S)n2Cc1ccc(Cl)cc1 do in these assays?
SUMO Mot1 rescue: 4.4; HIF act: 0.3; ALR H2O2 inh: 98.8*; AI-2 QS modul: 7.2

Results for CC(C)Cn1c(-c2cccc(S(=O)(=O)N3CCOCC3)c2)n[nH]c1=S ?
SUMO Mot1 rescue: -22.7; ALR H2O2 inh: 86.5*

Results for Cc1cccc(CNc2ncnc3ccc(-c4ccccc4Cl)cc23)c1 ?
SUMO Mot1 rescue: -6.6; ALR H2O2 inh: 1.4

How did CC/C(=N/OC(=O)c1cccc(C)c1)C(=O)c1cccs1 do in these assays?
SUMO Mot1 rescue: -8.7; HIF act: 0.0; ALR H2O2 inh: 91.4*; AI-2 QS modul: 7.6

Results for C[C@H](CO)N1C[C@H](C)[C@@H](CN(C)S(=O)(=O)c2cccs2)Oc2c(NC(=O)CCC(F)(F)F)cccc2C1=O ?
SUMO Mot1 rescue: 49.9; ALR H2O2 inh: -0.8

What do the screens show for `Cc1ccn2cc(-c3cccc(NC(=O)CCC(=O)O)c3)nc2c1`?
SUMO Mot1 rescue: 122.5; HIF act: -5.1; ALR H2O2 inh: 98.4*; AI-2 QS modul: 16.0

Results for NS(=O)(=O)c1ccc(NC(=S)NNC(=O)c2ccc(Br)o2)cc1 ?
SUMO Mot1 rescue: -10.7; HIF act: 0.4; ALR H2O2 inh: 94.9*; AI-2 QS modul: 19.8

What do the screens show for `O=C(Nc1c2c(nn1-c1ccc([N+](=O)[O-])cc1)CS(=O)(=O)C2)c1ccco1`?
SUMO Mot1 rescue: 2.2; HIF act: -0.4; ALR H2O2 inh: -2.2; AI-2 QS modul: 13.0

Results for Cc1ccc(C)c(S(=O)(=O)Nc2ccc(O)c3ccccc23)c1 ?
SUMO Mot1 rescue: -17.2; HIF act: -1.7; ALR H2O2 inh: 85.4*; AI-2 QS modul: 14.8

How did CC1CCC2(CC1)NC(=O)N(CC(=O)Nc1cccc(S(=O)(=O)N3CCCC3)c1)C2=O (stereo unspecified) do in these assays?
SUMO Mot1 rescue: 11.0; ALR H2O2 inh: -0.4

How did CC(=O)Nc1ccc(C(=O)OCC(=O)Nc2c(C)n(C)n(-c3ccccc3)c2=O)cc1 do in these assays?
SUMO Mot1 rescue: 112.7; ALR H2O2 inh: 3.1

How did CC(=O)c1cccc(NC(=O)CCCSc2ccccc2)c1 do in these assays?
SUMO Mot1 rescue: -2.0; HIF act: 0.1; ALR H2O2 inh: -1.0

How did CC(C)C1Cc2c(sc3c2c(=O)n(-c2ccccc2)c2n[nH]c(=S)n32)CO1 (stereo unspecified) do in these assays?
SUMO Mot1 rescue: 12.5; HIF act: -0.2; ALR H2O2 inh: 93.7*; AI-2 QS modul: 18.6

How did CCOC(=S)SCC(=O)Nc1nccs1 do in these assays?
HIF act: -0.3; ALR H2O2 inh: 87.6*; AI-2 QS modul: 15.7

What do the screens show for `CCCC(c1nnnn1CCOC)N(Cc1cc2cc(C)c(C)cc2[nH]c1=O)CC1CCCO1` (stereo unspecified)?
SUMO Mot1 rescue: -0.5; HIF act: -0.7; ALR H2O2 inh: 99.3*; AI-2 QS modul: 28.3

Results for COc1ccc(N(CC(=O)NCc2ccco2)C(=O)CCC(=O)Nc2nccs2)c(OC)c1 ?
SUMO Mot1 rescue: 317.7; HIF act: 0.5; ALR H2O2 inh: -8.8; AI-2 QS modul: 0.6

What do the screens show for `CC(=O)c1ccc(NC(=O)CSc2nnc(Cn3cnc4ccccc43)o2)cc1`?
SUMO Mot1 rescue: -23.9; HIF act: -0.6; ALR H2O2 inh: 96.8*; AI-2 QS modul: 21.9

Results for COc1ccccc1N(CC(=O)NC1CCCCC1)S(=O)(=O)c1ccccc1 ?
SUMO Mot1 rescue: 2.2; HIF act: -0.4; ALR H2O2 inh: 4.0; AI-2 QS modul: 29.0

How did O=C(NC(=S)Nc1ccccc1N1CCOCC1)c1ccc(-c2ccccc2F)o1 do in these assays?
SUMO Mot1 rescue: -8.0; HIF act: 0.3; ALR H2O2 inh: -17.4; AI-2 QS modul: 11.4

Results for O=C1CC(NNC(=O)c2cccc(F)c2)C(=O)N1 (stereo unspecified) ?
SUMO Mot1 rescue: 56.0; HIF act: 0.5; ALR H2O2 inh: 92.2*; AI-2 QS modul: 25.0

Results for Cn1c(N/N=C/c2ccccc2)nc2sc3c(c2c1=O)CCC3 ?
SUMO Mot1 rescue: -9.2; HIF act: 2.1; ALR H2O2 inh: 92.1*; AI-2 QS modul: -2.6

Results for O=C(CSc1nnc(C2CC2)n1-c1ccccc1)N1CCCC1 ?
SUMO Mot1 rescue: 10.0; ALR H2O2 inh: 0.7

How did Cc1ccc(-n2nc3c(=O)n(CCCC(=O)NC4CCC(C)CC4)nc(C)c3c2C)cc1 (stereo unspecified) do in these assays?
SUMO Mot1 rescue: -21.0; HIF act: -0.3; ALR H2O2 inh: -3.3; AI-2 QS modul: -1.5

How did Cc1ccc(NCc2nnc3n2CCCCC3)c(C)c1 do in these assays?
SUMO Mot1 rescue: 21.7; HIF act: -0.3; ALR H2O2 inh: 98.7*; AI-2 QS modul: -5.2

How did O=C(c1ccc(COc2ccccc2Cl)o1)N1CCN(Cc2ccc3c(c2)OCO3)CC1 do in these assays?
SUMO Mot1 rescue: -8.8; HIF act: 0.5; ALR H2O2 inh: -0.8; AI-2 QS modul: 9.3

How did CCN(CC)c1ccc(CN2CCCCCC2)cc1 do in these assays?
SUMO Mot1 rescue: 17.5; HIF act: -0.2; ALR H2O2 inh: 97.6*; AI-2 QS modul: 23.8

What do the screens show for `Cc1c(NC(=S)N/N=C/c2ccc(N(C)C)cc2)c(=O)n(-c2ccccc2)n1C`?
SUMO Mot1 rescue: 4.8; HIF act: -0.4; ALR H2O2 inh: 99.3*; AI-2 QS modul: 5.1

How did CN1CCN(C(=O)c2cccn(Cc3c(Cl)cccc3Cl)c2=O)CC1 do in these assays?
SUMO Mot1 rescue: 12.8; HIF act: -0.3; ALR H2O2 inh: 1.9; AI-2 QS modul: 21.4

What do the screens show for `CCOc1ccc(/C(C)=N/NC(=O)c2nnn(-c3nonc3N)c2-c2cccs2)cc1`?
SUMO Mot1 rescue: -3.8; HIF act: -0.7; ALR H2O2 inh: -1.8; AI-2 QS modul: 26.4

What do the screens show for `Nc1nc2c(nc(N3CCCCC3)n2[C@@H]2O[C@H](CO)[C@@H](O)[C@H]2O)c(=O)[nH]1`?
SUMO Mot1 rescue: -18.8; HIF act: -18.9; ALR H2O2 inh: 11.3; AI-2 QS modul: 28.1

What do the screens show for `O=S(=O)(c1ccc(-c2csc(-c3cccnc3)n2)cc1)N1CCCCC1`?
SUMO Mot1 rescue: -31.3; HIF act: -0.1; ALR H2O2 inh: 62.0; AI-2 QS modul: 16.3

How did COc1cc(/C=N/NC(=O)CNC(=O)c2ccc3c(c2)OCCO3)ccc1O do in these assays?
SUMO Mot1 rescue: 3.0; HIF act: -0.5; ALR H2O2 inh: 98.0*

How did COc1cc(C(=O)OCC(=O)NC2CCCCCC2)ccc1OCC(C)C do in these assays?
SUMO Mot1 rescue: -13.3; HIF act: 0.0; ALR H2O2 inh: -9.6; AI-2 QS modul: 10.6

Results for Cn1cnc2c1c(=O)n(Cc1cccc(Cl)c1)c(=O)n2C ?
SUMO Mot1 rescue: 195.4; HIF act: 0.1; ALR H2O2 inh: 5.0; AI-2 QS modul: 5.8

Results for CCNC(=S)NNc1nncc2ccccc12 ?
SUMO Mot1 rescue: -22.3; HIF act: 0.7; ALR H2O2 inh: 98.6*; AI-2 QS modul: 15.0

Results for O=c1c(-c2ccc(O)cc2O)coc2cc(O)cc(O)c12 ?
SUMO Mot1 rescue: -1.4; HIF act: 0.5; ALR H2O2 inh: 81.5*; AI-2 QS modul: 21.4

Results for O=C1CSC(c2cccc([N+](=O)[O-])c2)N1c1ccccc1 (stereo unspecified) ?
SUMO Mot1 rescue: -5.2; HIF act: 0.1; ALR H2O2 inh: 98.1*; AI-2 QS modul: 24.9

How did COc1cc(OC)cc(C(=O)NNS(=O)(=O)c2ccc(F)cc2)c1 do in these assays?
SUMO Mot1 rescue: -19.8; HIF act: -1.1; AI-2 QS modul: 5.3

High-throughput results (PubChem BioAssay)
